Laboratory results reported in PubChem BioAssay (EPA / NIEHS).
Inconclusive results are not listed. Some structures have more than one record in an assay (separate samples or runs), and their calls can disagree. Active and inactive are the calls of the source. The calls were made as follows, unless noted: active = hit-call score of the fitted dose curve at least 0.9, where 1 is the maximum; inactive = score below 0.9.

Experiments:
[1] = biological target: Glucocorticoid receptor (Homo sapiens) (UniProt P04150); experiment: ATG_GR_TRANS: Attagene TRANS-FACTORIAL HepG2 Assay for human Glucocorticoid Receptor (GR) (AID 2282978; active = hit-call score of the fitted dose curve at least 0.9, where 1 is the maximum;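 also: activators score as hits since higher reporter transcript over DMSO is fitted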); settings: HepG2 Attagene TRANS GR reporter, mRNA transcription
Sequence of Glucocorticoid receptor (Homo sapiens) (P04150 whole entry, looked up, the tested form may be a part): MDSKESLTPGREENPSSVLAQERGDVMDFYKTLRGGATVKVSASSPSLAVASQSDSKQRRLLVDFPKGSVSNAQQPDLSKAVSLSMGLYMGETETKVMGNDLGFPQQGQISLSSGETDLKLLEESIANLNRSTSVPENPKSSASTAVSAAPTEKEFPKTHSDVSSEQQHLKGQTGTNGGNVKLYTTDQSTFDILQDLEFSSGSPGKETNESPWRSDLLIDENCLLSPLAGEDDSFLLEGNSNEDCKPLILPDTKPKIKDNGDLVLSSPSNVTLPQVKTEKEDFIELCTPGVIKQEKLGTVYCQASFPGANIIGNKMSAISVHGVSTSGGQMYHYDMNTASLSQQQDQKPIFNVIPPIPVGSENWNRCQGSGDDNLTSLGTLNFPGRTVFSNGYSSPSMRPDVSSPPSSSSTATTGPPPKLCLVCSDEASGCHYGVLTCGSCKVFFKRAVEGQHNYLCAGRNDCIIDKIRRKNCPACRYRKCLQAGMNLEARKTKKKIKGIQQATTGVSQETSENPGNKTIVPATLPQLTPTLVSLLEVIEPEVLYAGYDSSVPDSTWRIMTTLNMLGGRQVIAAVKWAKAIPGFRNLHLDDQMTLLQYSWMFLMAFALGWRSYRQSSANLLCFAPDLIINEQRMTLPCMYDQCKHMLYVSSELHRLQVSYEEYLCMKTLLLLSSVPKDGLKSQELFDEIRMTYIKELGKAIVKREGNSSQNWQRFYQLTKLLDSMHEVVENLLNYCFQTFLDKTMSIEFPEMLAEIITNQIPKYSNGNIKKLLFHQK
Summary of the method: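 Transiently transfected HepG2 cells express chimeric NR-GAL4 proteins acting on GAL4-UAS reporter units. Compounds are applied for 24 h. mRNA induction over DMSO is measured by capillary electrophoresis.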

[2] = biological target: Bile acid receptor (Homo sapiens) (UniProt Q96RI1); experiment: ATG_FXR_TRANS: Attagene TRANS-FACTORIAL HepG2 Assay for Farnesoid X Receptor (FXR) (AID 2282979; active = hit-call score of the fitted dose curve at least 0.9, where 1 is the maximum;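 also: hits raise reporter mRNA above DMSO so AC50 marks FXR activation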); settings: HepG2 Attagene TRANS FXR-GAL4 reporter transcription
Sequence of Bile acid receptor (Homo sapiens) (Q96RI1 whole entry, looked up, the tested form may be a part): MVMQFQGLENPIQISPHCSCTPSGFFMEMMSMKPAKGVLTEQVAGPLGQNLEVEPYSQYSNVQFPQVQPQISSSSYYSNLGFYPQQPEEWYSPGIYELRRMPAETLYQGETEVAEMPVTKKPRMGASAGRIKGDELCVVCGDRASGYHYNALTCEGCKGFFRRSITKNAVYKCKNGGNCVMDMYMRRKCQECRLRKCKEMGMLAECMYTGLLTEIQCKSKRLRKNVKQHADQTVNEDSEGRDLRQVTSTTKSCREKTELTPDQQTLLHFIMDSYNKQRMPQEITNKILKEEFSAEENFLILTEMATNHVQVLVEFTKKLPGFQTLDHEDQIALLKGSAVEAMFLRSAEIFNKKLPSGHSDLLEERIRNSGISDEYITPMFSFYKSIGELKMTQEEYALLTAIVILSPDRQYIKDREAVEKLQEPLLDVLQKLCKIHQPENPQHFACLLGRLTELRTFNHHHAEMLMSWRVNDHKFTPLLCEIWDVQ
Summary of the method: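 After 24 h chemical treatment of transfected HepG2 cells, GAL4-UAS reporter transcripts driven by an exogenous FXR-GAL4 fusion were measured by RT-PCR and capillary electrophoresis. Increases over DMSO were fitted.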

[3] = biological target: Oxysterols receptor LXR-alpha (Homo sapiens) (UniProt Q13133); experiment: ATG_LXRa_TRANS: Attagene TRANS-FACTORIAL HepG2 Assay for human Liver X Receptor alpha (LXRa) (AID 2282980; active = hit-call score of the fitted dose curve at least 0.9, where 1 is the maximum); settings: HepG2 Attagene TRANS reporter, LXRa transactivation
Sequence of Oxysterols receptor LXR-alpha (Homo sapiens) (Q13133 whole entry, looked up, the tested form may be a part): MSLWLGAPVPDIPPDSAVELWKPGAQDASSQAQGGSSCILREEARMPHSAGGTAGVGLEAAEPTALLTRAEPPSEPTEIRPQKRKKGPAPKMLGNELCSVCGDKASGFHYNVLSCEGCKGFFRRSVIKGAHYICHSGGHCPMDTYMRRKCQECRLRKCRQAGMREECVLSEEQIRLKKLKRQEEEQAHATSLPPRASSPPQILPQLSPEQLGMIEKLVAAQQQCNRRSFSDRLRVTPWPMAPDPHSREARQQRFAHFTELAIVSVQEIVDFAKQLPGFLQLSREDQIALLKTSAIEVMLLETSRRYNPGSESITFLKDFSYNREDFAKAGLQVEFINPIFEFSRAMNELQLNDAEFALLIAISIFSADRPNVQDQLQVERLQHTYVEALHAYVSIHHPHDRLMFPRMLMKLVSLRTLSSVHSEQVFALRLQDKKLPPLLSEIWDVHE
Summary of the method: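 In this multiplexed TRANS system, compounds act on HepG2 cells carrying GAL4-UAS reporter units and a receptor-GAL4 fusion for 24 h. Induced reporter RNA is amplified, fluorescently labelled and sized by capillary electrophoresis, with DMSO as baseline.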

[4] = biological target: Oxysterols receptor LXR-beta (Homo sapiens) (UniProt P55055); experiment: ATG_LXRb_TRANS: Attagene TRANS-FACTORIAL HepG2 Assay for human Liver X Receptor beta (LXRb) (AID 2282981; active = hit-call score of the fitted dose curve at least 0.9, where 1 is the maximum); settings: HepG2 Attagene TRANS GAL4-LXRb reporter, mRNA
Sequence of Oxysterols receptor LXR-beta (Homo sapiens) (P55055 whole entry, looked up, the tested form may be a part): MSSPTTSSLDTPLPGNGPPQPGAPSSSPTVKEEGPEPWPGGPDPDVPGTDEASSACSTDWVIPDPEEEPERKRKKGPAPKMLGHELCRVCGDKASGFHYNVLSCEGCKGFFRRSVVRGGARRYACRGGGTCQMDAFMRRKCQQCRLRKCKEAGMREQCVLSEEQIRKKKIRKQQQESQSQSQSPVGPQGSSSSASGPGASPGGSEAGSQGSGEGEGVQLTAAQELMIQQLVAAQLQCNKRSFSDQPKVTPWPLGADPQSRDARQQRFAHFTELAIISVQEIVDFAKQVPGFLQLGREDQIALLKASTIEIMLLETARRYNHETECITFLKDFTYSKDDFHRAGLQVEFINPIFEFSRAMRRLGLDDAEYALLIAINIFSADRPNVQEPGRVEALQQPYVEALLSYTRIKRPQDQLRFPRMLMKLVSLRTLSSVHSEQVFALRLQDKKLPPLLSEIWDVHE
Summary of the method: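 After 24 h chemical treatment of transfected HepG2 cells carrying exogenous NR-Gal4 chimeras, reporter mRNA was quantified by fluorescent RT-PCR and capillary electrophoresis; activity taken as increase over DMSO controls.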

[5] = biological target: Hepatocyte nuclear factor 4-alpha (Homo sapiens) (UniProt P41235); experiment: ATG_HNF4a_TRANS: Attagene TRANS-FACTORIAL HepG2 Assay for human Hepatocyte Nuclear Factor 4 alpha (HNF4a) (AID 2282982; active = hit-call score of the fitted dose curve at least 0.9, where 1 is the maximum); settings: HepG2 HNF4a transactivation reporter, mRNA readout
Sequence of Hepatocyte nuclear factor 4-alpha (Homo sapiens) (P41235 whole entry, looked up, the tested form may be a part): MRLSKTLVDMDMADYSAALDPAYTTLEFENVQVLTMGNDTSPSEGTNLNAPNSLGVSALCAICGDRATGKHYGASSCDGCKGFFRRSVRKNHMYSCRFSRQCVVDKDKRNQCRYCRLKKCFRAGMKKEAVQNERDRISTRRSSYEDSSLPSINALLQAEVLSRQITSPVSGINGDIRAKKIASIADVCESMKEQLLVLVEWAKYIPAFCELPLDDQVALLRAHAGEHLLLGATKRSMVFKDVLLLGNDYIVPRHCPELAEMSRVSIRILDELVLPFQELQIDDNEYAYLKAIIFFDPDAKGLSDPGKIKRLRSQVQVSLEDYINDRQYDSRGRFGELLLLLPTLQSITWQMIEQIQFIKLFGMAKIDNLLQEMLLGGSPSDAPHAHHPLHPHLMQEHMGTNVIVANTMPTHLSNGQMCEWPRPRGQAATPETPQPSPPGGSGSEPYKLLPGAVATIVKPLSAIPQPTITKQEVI
Summary of the method: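 Activity of an exogenous HNF4a–Gal4 fusion scored as induced GAL4-UAS reporter transcripts after 24 h chemical exposure of transfected human HepG2 cells. Read-out via RT-PCR with 6-FAM labelling and capillary electrophoresis; rise over DMSO baseline.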

[6] = ATG_M_06_TRANS: Attagene TRANS-FACTORIAL HepG2 Assay for M06 Transcription Factor (Internal Marker) (AID 2282983; active = hit-call score of the fitted dose curve at least 0.9, where 1 is the maximum;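 also: reporter transcript level by RT-PCR then capillary electrophoresis fluorescence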); settings: HepG2 Attagene TRANS M06 internal marker reporter
Summary of the method: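 Multi-reporter-transfected HepG2, 24 h treatment; reporter transcripts quantified via RT-PCR, primer-extension labelling and CE. DMSO-normalized gain-of-signal fit.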

[7] = ATG_M_32_TRANS: Attagene TRANS-FACTORIAL HepG2 Assay for M32 Transcription Factor (Internal Marker) (AID 2282984; active = hit-call score of the fitted dose curve at least 0.9, where 1 is the maximum;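 also: transcript level of a background control reporter unit measured by RT-PCR and capillary electrophoresis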); settings: HepG2 Attagene TRANS M32 internal marker reporter
Summary of the method: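 Internal background reporter in transfected HepG2: after 24 h chemical exposure, RNA reverse-transcribed, reporter cDNA amplified, fluorescently labelled and HpaI-cut, then sized by capillary electrophoresis. Gain of signal fitted against DMSO control.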

[8] = biological target: Nuclear receptor subfamily 4 group A member 2 (Homo sapiens) (UniProt P43354); experiment: ATG_NURR1_TRANS: Attagene TRANS-FACTORIAL HepG2 Assay for human Nuclear Receptor Related Protein 1 (NURR1) (AID 2282985; active = hit-call score of the fitted dose curve at least 0.9, where 1 is the maximum); settings: HepG2 Attagene TRANS reporter, mRNA readout
Sequence of Nuclear receptor subfamily 4 group A member 2 (Homo sapiens) (P43354 whole entry, looked up, the tested form may be a part): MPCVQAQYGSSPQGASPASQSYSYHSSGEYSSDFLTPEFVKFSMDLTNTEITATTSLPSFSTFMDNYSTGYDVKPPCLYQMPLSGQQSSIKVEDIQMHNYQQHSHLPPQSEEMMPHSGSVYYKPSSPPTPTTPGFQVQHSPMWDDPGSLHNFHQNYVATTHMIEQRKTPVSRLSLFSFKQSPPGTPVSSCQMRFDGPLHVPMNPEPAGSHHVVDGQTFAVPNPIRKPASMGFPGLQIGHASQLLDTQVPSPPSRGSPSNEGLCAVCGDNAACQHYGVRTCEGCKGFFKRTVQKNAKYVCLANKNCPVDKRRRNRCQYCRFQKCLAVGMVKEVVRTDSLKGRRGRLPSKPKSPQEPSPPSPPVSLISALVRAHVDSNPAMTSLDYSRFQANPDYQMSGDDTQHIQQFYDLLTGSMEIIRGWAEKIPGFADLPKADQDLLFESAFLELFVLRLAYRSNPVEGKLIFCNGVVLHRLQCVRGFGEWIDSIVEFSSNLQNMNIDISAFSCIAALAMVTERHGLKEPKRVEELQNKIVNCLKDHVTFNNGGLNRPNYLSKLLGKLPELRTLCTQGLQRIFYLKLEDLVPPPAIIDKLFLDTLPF
Summary of the method: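 Reporter transcript induction, measured by RT-PCR with fluorescent labelling, HpaI digestion and capillary electrophoresis, after 24 hr dosing of human HepG2 cells transiently expressing an exogenous NR-Gal4 fusion with GAL4-UAS-driven reporters; DMSO as baseline.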

[9] = biological target: Transcriptional activator Myb (Homo sapiens) (UniProt P10242); experiment: ATG_Myb_CIS: Attagene CIS-FACTORIAL HepG2 Assay for human Myeloblastosis (Myb) Proto-Oncogene Transcription Factor (AID 2282986); settings: HepG2 Attagene CIS-FACTORIAL Myb reporter transcription; actives raise or lower the signal
Sequence of Transcriptional activator Myb (Homo sapiens) (P10242 whole entry, looked up): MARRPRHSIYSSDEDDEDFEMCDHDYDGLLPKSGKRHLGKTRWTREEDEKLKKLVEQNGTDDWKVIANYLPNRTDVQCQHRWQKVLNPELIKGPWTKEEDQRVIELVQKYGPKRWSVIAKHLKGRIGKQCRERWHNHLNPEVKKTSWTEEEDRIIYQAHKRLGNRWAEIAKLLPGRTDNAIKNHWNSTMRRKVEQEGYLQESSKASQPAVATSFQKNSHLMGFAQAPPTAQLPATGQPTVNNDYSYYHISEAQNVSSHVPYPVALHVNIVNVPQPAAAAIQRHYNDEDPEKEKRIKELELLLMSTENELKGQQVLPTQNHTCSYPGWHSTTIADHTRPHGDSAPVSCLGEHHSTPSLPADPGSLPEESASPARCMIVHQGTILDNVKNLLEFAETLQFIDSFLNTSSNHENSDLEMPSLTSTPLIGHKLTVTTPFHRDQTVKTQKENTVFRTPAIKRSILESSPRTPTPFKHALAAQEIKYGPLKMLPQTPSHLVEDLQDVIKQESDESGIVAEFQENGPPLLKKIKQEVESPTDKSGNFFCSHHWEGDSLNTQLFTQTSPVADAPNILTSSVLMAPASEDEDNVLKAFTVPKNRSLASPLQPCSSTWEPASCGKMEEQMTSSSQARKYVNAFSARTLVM
Summary of the method: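 Using HepG2 liver cells bearing transiently transfected cis-promoter reporter constructs, the assay measures induction or loss of reporter mRNA after 24 hours of dosing. Detection used fluorescently labeled RT-PCR products separated by capillary electrophoresis.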

[10] = biological target: Nuclear respiratory factor 1 (Homo sapiens) (UniProt Q16656); experiment: ATG_NRF1_CIS: Attagene CIS-FACTORIAL HepG2 Assay for human Nuclear Respiratory Factor 1 (NRF1) Orphan Gene (AID 2282987); settings: HepG2 NRF1 cis-element reporter, Attagene multiplex; actives raise or lower the signal
Sequence of Nuclear respiratory factor 1 (Homo sapiens) (Q16656 whole entry, looked up): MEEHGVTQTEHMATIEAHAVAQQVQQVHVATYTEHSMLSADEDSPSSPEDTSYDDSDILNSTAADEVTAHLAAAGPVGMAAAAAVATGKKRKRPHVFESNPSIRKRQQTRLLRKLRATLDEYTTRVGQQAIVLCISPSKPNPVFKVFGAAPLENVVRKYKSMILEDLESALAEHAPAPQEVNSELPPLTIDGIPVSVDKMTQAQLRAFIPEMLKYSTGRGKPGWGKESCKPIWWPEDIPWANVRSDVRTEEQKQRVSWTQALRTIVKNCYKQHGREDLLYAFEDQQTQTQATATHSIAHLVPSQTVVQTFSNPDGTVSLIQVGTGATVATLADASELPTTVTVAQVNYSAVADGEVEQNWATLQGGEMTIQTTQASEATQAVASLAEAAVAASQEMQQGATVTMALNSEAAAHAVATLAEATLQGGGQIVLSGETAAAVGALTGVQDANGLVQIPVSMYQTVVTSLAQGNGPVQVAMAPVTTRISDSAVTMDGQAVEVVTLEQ
Summary of the method: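 Reporter mRNA induction or loss in HepG2 cells after 24 h dosing; cis-regulated reporter constructs report endogenous transcription-factor activity. Quantified by RT-PCR/capillary electrophoresis fluorescence, DMSO-referenced.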

[11] = ATG_NFI_CIS: Attagene CIS-FACTORIAL HepG2 Assay for human Nuclear Factor I (NFI) (AID 2282989); settings: HepG2 cis-regulatory reporter, NFI response element transcription; actives raise or lower the signal
Summary of the method: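 Transient MRTU transfection of HepG2 → 24 h chemical dosing → total RNA, oligo(dT) RT → PCR, 6-FAM primer extension, HpaI cut → capillary electrophoresis. Endpoint fitted bidirectionally relative to DMSO.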

[12] = biological target: Myc proto-oncogene protein (Homo sapiens) (UniProt P01106); experiment: ATG_Myc_CIS: Attagene CIS-FACTORIAL HepG2 Assay for human Myelocytomatosis (Myc) Proto-Oncogene Transcription Factor (AID 2282990); settings: HepG2, Attagene cis-reporter transcription factor activity; actives raise or lower the signal
Summary of the method: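 After 24 h chemical treatment of HepG2 cells carrying multiplexed cis-regulated reporter constructs, reporter transcripts quantified by RT-PCR and capillary electrophoresis of fluorescent fragments. Gain or loss fitted against DMSO baseline.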

[13] = ATG_NF_kB_CIS: Attagene CIS-FACTORIAL HepG2 Assay for human Nuclear Factor Kappa B (NF-kB) (AID 2282991); settings: HepG2 Attagene cis-factorial NF-kB reporter mRNA; actives raise or lower the signal
Summary of the method: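 DMSO served as negative control and baseline for bidirectional curve fitting. Transiently transfected HepG2 cells were dosed for 24 h, then reporter transcripts were measured by RT-PCR with capillary electrophoresis detection.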

[14] = ATG_NRF2_ARE_CIS: Attagene CIS-FACTORIAL HepG2 Assay for human Nuclear Factor Erythroid 2 Related Factor 2 (NFR2) response to Antioxidant Response Elements (ARE) (AID 2282992); settings: HepG2 Attagene ARE/NRF2 reporter, transcription factor activity; actives raise or lower the signal;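 as to AC50: reporter mRNA level measured by RT-PCR and capillary electrophoresis fluorescence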
Summary of the method: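 Endogenous transcription factor activity in human liver HepG2 cells is tracked via a cis-element-driven reporter within a multiplexed set. mRNA induction is read by RT-PCR and capillary electrophoresis after 24 h, with DMSO as baseline.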

[15] = ATG_Oct_MLP_CIS: Attagene CIS-FACTORIAL HepG2 Assay for human Octamer-Binding Transcription Factor (Oct) (AID 2282993); settings: HepG2 Attagene cis-factorial Oct reporter, mRNA; actives raise or lower the signal
Summary of the method: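 Transient MRTU transfection of HepG2 → 24 h compound treatment → RNA isolation, reverse transcription, PCR → 6-FAM primer extension, HpaI digest → capillary electrophoresis. Activity fitted both directions against DMSO.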

[16] = biological target: Cellular tumor antigen p53 (Homo sapiens) (UniProt P04637); experiment: ATG_p53_CIS: Attagene CIS-FACTORIAL HepG2 Assay for human p53 Transcription Factor (AID 2282994); settings: HepG2 p53 cis-element reporter, Attagene mRNA; actives raise or lower the signal
Sequence of Cellular tumor antigen p53 (Homo sapiens) (P04637 whole entry, looked up, the tested form may be a part): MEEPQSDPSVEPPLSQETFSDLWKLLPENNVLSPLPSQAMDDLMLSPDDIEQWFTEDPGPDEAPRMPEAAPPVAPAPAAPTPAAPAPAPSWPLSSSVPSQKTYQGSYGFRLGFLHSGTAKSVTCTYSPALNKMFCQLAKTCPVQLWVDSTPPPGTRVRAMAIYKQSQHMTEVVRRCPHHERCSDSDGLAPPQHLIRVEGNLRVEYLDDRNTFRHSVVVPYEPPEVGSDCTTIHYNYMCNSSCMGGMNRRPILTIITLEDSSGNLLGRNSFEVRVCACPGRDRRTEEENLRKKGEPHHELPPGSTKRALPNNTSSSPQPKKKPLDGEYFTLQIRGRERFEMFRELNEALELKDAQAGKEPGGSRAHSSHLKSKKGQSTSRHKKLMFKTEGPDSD
Summary of the method: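 Steps: transfect HepG2 with multiplexed cis reporter constructs; dose chemicals 24 h; extract RNA, reverse-transcribe, PCR-amplify reporter sequences; FAM-label, HpaI-digest, resolve fragments by CE. Activity fitted both directions relative to DMSO.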

[17] = BSK_3C_TissueFactor: BioMAP Diversity Plus: 3C Assay for Tissue Factor Biomarker Activity (AID 2282997); settings: BioMAP 3C HUVEC, tissue factor biomarker readout; actives raise or lower the signal
Summary of the method: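 In this endothelial system, HUVEC are treated for 24 h and Tissue Factor is assessed by ELISA, normalised to DMSO.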

[18] = BSK_3C_uPAR: BioMAP Diversity Plus: 3C Assay for Urokinase-type plasminogen activator receptor (uPAR) Biomarker Activity (AID 2282998); settings: BioMAP 3C HUVEC, uPAR biomarker ELISA; actives raise or lower the signal
Summary of the method: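 ELISA readout of uPAR on human vascular endothelium (umbilical vein primary cells), taken 24 h after chemical dosing. Increases and decreases are both fitted relative to DMSO vehicle.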

[19] = BSK_3C_VCAM1: BioMAP Diversity Plus: 3C Assay for Vascular cell adhesion molecule 1 (VCAM1) Biomarker Activity (AID 2282999); settings: BioMAP 3C HUVEC, VCAM1 ELISA, cytokine-stimulated; actives raise or lower the signal
Summary of the method: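 Activity fitted in both directions relative to DMSO, with ELISA measurement of the surface marker on primary HUVEC (3C) at 24 h post-treatment; parallel SRB staining (0.1% SRB, TCA-fixed, 560 nm) flagged overt cytotoxicity.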

[20] = BSK_4H_Eotaxin3: BioMAP Diversity Plus: 4H Assay for Eotaxin 3 Biomarker Activity (AID 2283000); settings: primary human endothelial cells (HUVEC); actives raise or lower the signal;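 as to outcome: CCL26 protein level quantified by ELISA in parallel with SRB cytotoxicity check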
Summary of the method: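 ELISA quantitation of CCL26 (Eotaxin-3) protein from chemically dosed human vascular endothelial cells at 24 h; increases and decreases both scored relative to DMSO-treated baseline.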

In the case of `COc1nc(NC(C)C)nc(NC(C)C)n1`, the outcome [1] is reported as “inactive”, the outcome [2] is reported as “inactive” and the outcome [3] is reported as “inactive”. For the same compound, the outcome [4] was “inactive”, the outcome [5] was “inactive” and the outcome [6] was “inactive”. For the same compound, the outcome [7] was “inactive”, the outcome [8] was “inactive” and the outcome [9] was “inactive”. For the same compound, the outcome [10] was “inactive”, the outcome [11] was “inactive” and the outcome [12] was “inactive”. For the same compound, the outcome [13] was “inactive”, the outcome [14] was “inactive” and the AC50 [15] was 41.1 µM (active). For the same compound, the outcome [15] was “inactive”, the outcome [16] was “inactive” and the outcome [17] was “inactive”. For the same compound, the outcome [18] was “inactive”, the outcome [19] was “inactive” and the outcome [20] was “inactive”.
For `CC(C)(C)c1ccc(CSc2cnn(C(C)(C)C)c(=O)c2Cl)cc1`, the outcome [1] was “inactive”, the outcome [3] was “inactive” and the outcome [4] was “inactive”. For the same compound, the outcome [5] was “inactive”, the outcome [6] was “inactive” and the outcome [7] was “inactive”. The outcome [8] was “inactive”, the outcome [9] was “inactive” and the AC50 [10] was 19.1 µM (active). The outcome [11] was “inactive”, the outcome [12] was “inactive” and the AC50 [14] was 0.0912 µM (active). For the same compound, the AC50 [15] was 0.024 µM (active), the outcome [16] was “inactive” and the outcome [17] was “inactive”. The AC50 [18] was 8.48 µM (active), the outcome [19] was “inactive” and the AC50 [20] was 0.782 µM (active).
In the case of `COC(=O)N(OC)c1ccccc1COc1ccn(-c2ccc(Cl)cc2)n1`, the outcome [1] is reported as “inactive”, the outcome [2] is reported as “inactive” and the outcome [3] is reported as “inactive”. For the same compound, the outcome [4] was “inactive”, the outcome [5] was “inactive” and the outcome [6] was “inactive”. For the same compound, the outcome [7] was “inactive”, the outcome [9] was “inactive” and the outcome [10] was “inactive”. For the same compound, the outcome [12] was “inactive”, the AC50 [14] was 0.635 µM (active) and the AC50 [15] was 0.702 µM (active). The outcome [16] was “inactive”, the outcome [17] was “inactive” and the AC50 [18] was 20 µM (active). For the same compound, the outcome [19] was “inactive” and the AC50 [20] was 18.3 µM (active).
